# Data reported in the supplement of paper PMC6555819.
# How the values were obtained:
# Test in all cases: PBM binding z-score (relative to random genomic background probes); higher = stronger binding; sequences stand for … in GC…GCGATTGACAGCGTAGAATGAAGG
# [1] = tested on: FXR:RXRa (NR concentration 270 nM, RXRa partner concentration 90 nM)
# Procedure, shortened: (§1)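 Regression normalization was applied to scanned fluorescence from custom Agilent 4×180K protein-binding microarrays. Before scanning, arrays were incubated 1 h with ligand-free nuclear receptor dimers, and binding was detected with antibodies against each partner (one per run). Binding z-scores use the random background probes as reference.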
# [2] = tested on: LXRa:RXRa (NR concentration 270 nM, RXRa partner concentration 90 nM)
# Procedure, shortened: as §1
# [3] = tested on: LXRa homodimer (NR concentration 270 nM)
# Procedure, shortened: as §1
# [4] = tested on: LXRb:RXRa (NR concentration 270 nM, RXRa partner concentration 90 nM)
# Procedure, shortened: as §1
# [5] = tested on: LXRb homodimer (NR concentration 270 nM)
# Procedure, shortened: as §1
# [6] = tested on: PPARa:RXRa (NR concentration 270 nM, RXRa partner concentration 90 nM)
# Procedure, shortened: as §1
# [7] = tested on: PPARg:RXRa (NR concentration 180 nM, RXRa partner concentration 90 nM)
# Procedure, shortened: as §1
# [8] = tested on: PPARg:RXRa 270nM:90nM, anti-RXR (NR concentration 270 nM, RXRa partner concentration 90 nM)
# Procedure, shortened: as §1
# [9] = tested on: PPARg:RXRa 30nM:10nM, anti-RXR (NR concentration 30 nM, RXRa partner concentration 10 nM)
# Procedure, shortened: as §1
# [10] = tested on: PPARg:RXRa 90nM:30nM, anti-RXR (NR concentration 90 nM, RXRa partner concentration 30 nM)
# Procedure, shortened: as §1
# [11] = tested on: PPARg:RXRa DBDmut IVT, anti-RXR (DBD mutation: RXRa K156A/R161A, NR concentration 270 nM, RXRa partner concentration 90 nM)
# Procedure, shortened: as §1
# [12] = tested on: PPARg:RXRa IVT, anti-PPARg (NR concentration 270 nM, RXRa partner concentration 90 nM)
# Procedure, shortened: as §1
# [13] = tested on: PPARg DBDmut:RXRa IVT, anti-PPARg (DBD mutation: PPARg1 K132A/R137A, NR concentration 270 nM, RXRa partner concentration 90 nM)
# Procedure, shortened: as §1
# [14] = tested on: PPARg DBDmut IVT, anti-PPARg (DBD mutation: PPARg1 K132A/R137A, NR concentration 270 nM)
# Procedure, shortened: as §1
# [15] = tested on: PPARg homodimer (NR concentration 180 nM)
# Procedure, shortened: as §1
# [16] = tested on: PXR:RXRa (NR concentration 270 nM, RXRa partner concentration 90 nM)
# Procedure, shortened: as §1
# [17] = tested on: PXR homodimer (NR concentration 270 nM)
# Procedure, shortened: as §1
# [18] = tested on: RARa:RXR (NR concentration 270 nM, RXRa partner concentration 90 nM)
# Procedure, shortened: as §1
# [19] = tested on: RARa homodimer (NR concentration 270 nM)
# Procedure, shortened: as §1
# [20] = tested on: RARb:RXRa (NR concentration 270 nM, RXRa partner concentration 90 nM)
# Procedure, shortened: as §1
Sequence,PBM binding z-score [1],PBM binding z-score [2],PBM binding z-score [3],PBM binding z-score [4],PBM binding z-score [5],PBM binding z-score [6],PBM binding z-score [7],PBM binding z-score [8],PBM binding z-score [9],PBM binding z-score [10],PBM binding z-score [11],PBM binding z-score [12],PBM binding z-score [13],PBM binding z-score [14],PBM binding z-score [15],PBM binding z-score [16],PBM binding z-score [17],PBM binding z-score [18],PBM binding z-score [19],PBM binding z-score [20]
CATAGAGGGTCAGCTAGGCCAGAGTAGGGACGGC,3.11,2.04,-0.237,1.37,0.495,3.45,2.23,2.06,0.47,1.23,1.42,2.21,0.395,0.25,1.26,1.2,-0.122,1.9,-0.0533,3.82
TCTGCTAGGTCAACGATGGTCAGCTGATCTGCTA,3.18,2.66,-0.222,1.72,0.146,3.35,2.72,3.15,1.81,2.66,3.61,4.29,-0.0935,1.17,0.984,1.58,-0.669,2.3,-0.39,4.03
ACTAGCAGGCCACGTTTGGGTCACTCAAACAAAG,0.331,0.116,-0.479,0.601,-0.41,1.42,0.444,0.355,-0.448,-0.155,1.75,1.88,-0.646,-0.408,0.639,0.56,-0.664,1.3,-0.197,1.58
ATCTCTAGGTAAAGATAGGTCAGTGAATGCAAAT,0.743,5.46,1,2.53,0.609,1.87,0.963,1.24,0.668,0.741,2.37,2.45,1.34,1.35,1.17,1.05,0.597,1.52,1.54,1.81
TCTTGTAGATCAAGCAGGTTCAGAAAGCCTGAGT,0.0146,0.179,-0.177,0.301,-0.777,0.691,-0.504,1.16,2.45,1.72,1.67,0.23,-0.203,-0.258,-0.265,1.42,0.458,0.45,-0.397,-0.164
CGTCCAAGGTCAGCAGGTCTGTGAAAGCGACGTG,5.03,3.02,-0.272,2.06,-0.284,4.16,2.65,3.06,0.0215,1.57,2.57,2.56,0.914,-0.164,2.67,2.58,0.407,3.61,0.46,4.85
